The values that follow come from the OligoGym collection.
Also: reference of the scale not given here.

For one test, the target named is PAFAH1B2. The test can be described thus: pooled miR-30 sensor sort-seq; sequence = guide strand. As to conditions: shRNA.
Consider TACCCAGACAACAATGACCTTA, for which the sensor-assay potency score (higher = more potent) was -0.359. Regarding TTGCTGCATTAACTGCACCATG, the sensor-assay potency score (higher = more potent) is -1.37. The same measure, in the same setting: the result for TAATATTCTCCAGTTCTCCATT reads -1.1.

TGTGCTGAGACATCCATCGGTC showed a sensor-assay potency score (higher = more potent) of -0.024. On the same count and under the same terms, the result for TTTCGTGGTTATTTGTTCCTAC reads 0.14; that for TTAGTCTCCACAAAACATGTCT, -0.124; that for ATGAATTTAAACAACAATCTTC, -0.0238. On the same count and under the same terms, next, TTCTTCTGCTGTATTTTCGTGG: -0.326.

ATTTAAACAACAATCTTCCTTG yielded a sensor-assay potency score (higher = more potent) of 0.529.

Another test addresses PAG1. The description is as above. As to conditions: shRNA.
TTCTTGTGTAGTTATCTGCCTA yielded a sensor-assay potency score (higher = more potent) of -0.676. Still for that read-out and setting: the result for TTACTGATGAGTACATAGCTGA reads -0.0368; that for TTGCAAAATAATGACAACCAAC, -1.68. Turning to TTTTTTGTTTCTGTCCACCGAG, the sensor-assay potency score (higher = more potent) was -0.11.

TTTTCTTTTCTATATAGCGTTT showed a sensor-assay potency score (higher = more potent) of -1.01. Take TACATAATAGAACATATCCTAA: the sensor-assay potency score (higher = more potent) is -0.651. On the same count and under the same terms, next, TAAACTGTAGCATTAGCTCAAG: -0.488. As for TTAAACTGTAGCATTAGCTCAA, the sensor-assay potency score (higher = more potent) turned out to be 0.54.

TTGTTTTTGATAACTACCTTTC registered a sensor-assay potency score (higher = more potent) of -0.868. On the same count and under the same terms, the result for TAAATTTCACATAACCTGCTAT reads 0.485; that for TAATATTTGAAAACTCTTGGGG, 0.247; that for TTTTTGTTTCTGTCCACCGAGG, -1.07.
